# According to PMC4336329 (PLoS ONE, 2015):
# Hit rate of the full screen: of about 310,000 compounds, about 14,000 (4.5%) showed an effect of 50% or more. Effects have a minus sign here. This is one part of a sample in which strong results are shown more often than they occur.
# Molecular target: human ether-à-go-go-related gene (hERG) potassium channel (human, UniProt Q12809)
# Experiment: primary screen, population patch clamp on CHO cells stably expressing hERG; higher = less effect of the substance
# 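Also: peak tail current of the secondary pulse compared with the same well before compound.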
# human ether-à-go-go-related gene (hERG) potassium channel, sequence (Q12809 whole entry, looked up): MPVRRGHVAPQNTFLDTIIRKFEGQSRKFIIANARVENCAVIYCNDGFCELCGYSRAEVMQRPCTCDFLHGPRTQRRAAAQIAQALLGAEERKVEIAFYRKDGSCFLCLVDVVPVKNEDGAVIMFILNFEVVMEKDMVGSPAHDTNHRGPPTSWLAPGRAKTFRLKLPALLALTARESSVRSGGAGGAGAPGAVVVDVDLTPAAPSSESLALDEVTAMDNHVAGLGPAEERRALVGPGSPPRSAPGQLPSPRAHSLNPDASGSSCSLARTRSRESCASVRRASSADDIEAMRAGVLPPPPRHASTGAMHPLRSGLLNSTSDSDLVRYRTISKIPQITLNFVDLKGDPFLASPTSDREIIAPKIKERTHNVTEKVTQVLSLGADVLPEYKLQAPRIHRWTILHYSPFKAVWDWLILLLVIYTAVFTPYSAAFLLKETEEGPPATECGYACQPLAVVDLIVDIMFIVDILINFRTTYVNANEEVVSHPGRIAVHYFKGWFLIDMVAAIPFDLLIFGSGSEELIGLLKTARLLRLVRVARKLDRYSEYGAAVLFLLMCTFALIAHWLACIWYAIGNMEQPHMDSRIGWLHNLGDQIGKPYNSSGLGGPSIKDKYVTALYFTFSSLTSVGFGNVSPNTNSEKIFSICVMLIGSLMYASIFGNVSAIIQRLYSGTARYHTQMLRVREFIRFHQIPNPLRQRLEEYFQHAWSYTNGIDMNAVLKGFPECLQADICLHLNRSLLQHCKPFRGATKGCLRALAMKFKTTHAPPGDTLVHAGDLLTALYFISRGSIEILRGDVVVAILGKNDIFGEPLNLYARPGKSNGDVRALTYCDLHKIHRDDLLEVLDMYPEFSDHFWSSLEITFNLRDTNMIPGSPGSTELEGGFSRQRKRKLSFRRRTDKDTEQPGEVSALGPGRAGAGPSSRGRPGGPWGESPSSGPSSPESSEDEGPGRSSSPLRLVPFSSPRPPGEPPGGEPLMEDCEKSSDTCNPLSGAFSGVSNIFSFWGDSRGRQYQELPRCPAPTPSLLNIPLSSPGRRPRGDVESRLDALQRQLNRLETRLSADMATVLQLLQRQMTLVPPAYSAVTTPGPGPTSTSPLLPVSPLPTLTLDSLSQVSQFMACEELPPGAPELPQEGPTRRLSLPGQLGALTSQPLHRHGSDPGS
row,Structure (SMILES),"hERG current change (%, negative = inhibition) at 10uM [%]"
1,O=C(NC(Cc1ccccc1)C(=O)O)/C(=C/c1ccc([N+](=O)[O-])cc1)NC(=O)c1ccc(Br)o1 (stereo not shown),11.5
2,C#Cc1ccc([C@@H]2C=C(C(=O)N3CCOCC3)O[C@H](OCCCCO)C2)cc1,17.3
3,COc1ccc(CCNC(=O)c2c(C)nc3ccccn23)cc1,-4.75
4,CCN(CC(=O)Nc1ccc(OC)c(OC)c1)CC(=O)Nc1ccccc1C(F)(F)F,-0.147
5,Cc1ccc(CNC(=O)CN2CCN(Cc3ccc(Cl)cc3)C2=O)cc1,-20.9
6,CCOC(=O)c1cnc2ccccc2c1Nc1cc(C(=O)O)ccc1C,14.9
7,Cc1ccc(Cn2nnnc2CN2CCC(NC(=O)c3ccccc3F)CC2)cc1,-27.2
8,COc1cc(O)c(C(CCN2CCCCC2)c2cc(OC)c(OC)c(OC)c2)c(OC)c1 (stereo not shown),4.24
9,Cc1cccn2c(CN3CCCN(C=O)CC3)c(C(=O)N(C)CCc3ccccc3)nc12,26.6
10,Cn1nc(C(F)(F)F)c(-c2ccccc2)c1NC(=O)CSCC(=O)O,12.2
11,Cc1ccc2[nH]cc(CCCN3C(=O)c4ccccc4C3=O)c2c1,-51.4
12,COc1ccc(/C=N/N=C/c2ccc(OC)c(O)c2)cc1O,23.2
13,Cc1ccc(S(=O)(=O)N2CCOC2CNC(=O)C(=O)NCCN2CCOCC2)cc1 (stereo not shown),10.6
14,O=C(c1ccc([N+](=O)[O-])cc1)N1CCC(n2nnc3cc(F)ccc32)CC1,-71.9
15,CC(C)c1nc2oc3c(NCc4ccccn4)ncnc3c2c2c1COC(C)(C)C2,5.62
16,Cc1c(CN2CCCC(CO)(Cc3cccc(Cl)c3)C2)cnn1C (stereo not shown),-11.2
17,CC1=C(C(=O)N2CCCC(N3CCN(c4cccc(C(F)(F)F)c4)CC3)C2)OCCO1 (stereo not shown),-17.9
18,CN(C)C(/C=C/Nc1cccc([N+](=O)[O-])c1)=C(C#N)C#N,-11.1
19,Cc1ccc(C(OCC(O)CN2CCCCC2CO)c2ccccc2)cc1 (stereo not shown),-62.8
20,O=C(Nc1ccccc1)N(CCCN1CCOCC1)Cc1cc2cc3c(cc2[nH]c1=O)OCCO3,-2.99
21,CCOc1ccc(-c2nnn(CC(=O)c3cc(OC)ccc3OC)n2)cc1,-7.91
22,CC(C)NCc1cc(Br)ccc1OCc1ccccc1.Cl,-61.8
23,Br.O=C(CN1C2=NCCN2c2ccccc21)c1ccc2c(c1)OCO2,-60.9
24,COc1c(O)c(=O)n2c3ccccc3c3ccnc1c32,7.51
25,COc1ccc(C2c3[nH]c4ccccc4c3CCN2CCCn2cccn2)c(C)c1C (stereo not shown),-9.49
26,CC(=O)N1CCCC(C(=O)c2ccc3c4c(cccc24)CC3)C1 (stereo not shown),-8.18
27,Cc1cccnc1NC(=O)C1CCN(S(=O)(=O)c2ccc3c(c2)CCC(=O)N3)CC1,16.1
28,COc1cccc(-n2cc(CNCc3c(C(=O)N(C)C)nc4ccc(Cl)cn34)cn2)c1,-55.9
